Structures are written as SMILES. Values joined by “and” are separate entries in the source; they are usually repeats but may differ in a detail not shown here. Identical values can stand only once. Among all 6,400 compounds or so, about 610 (9.5%) were called active. No stated cut-off is given here; in the data, active means activity change below about -70%; inconclusive means no clear call, values can overlap the other calls; inactive means above that. For the sample, actives were picked, then their nearest neighbours and some compounds at random. A structure can be active in one record and inactive in another.

A short description of this assay: T. gondii ME49Luc in HeLa cells, luciferase assay, 72 h, no IFN-y (AID 1259421). The conditions noted are these: stronger effect = lower value, concentration not given here.
Turning to `O=c1cc(O)c(Cl)c[nH]1`, the activity change, negative = inhibition is 4.32% (inactive).

On to `CC(=O)SCCC(=O)N1C(C)CCCC1C(=O)O` (stereo not drawn), for which the activity change, negative = inhibition was 20.2% (inactive).

Turning to `O=C(/C=C/c1ccccc1)NC(NC(=S)Nc1ccc(Cl)cc1)C(Cl)(Cl)Cl` (stereo not drawn), the activity change, negative = inhibition was -82.6% (active).

Consider `COc1cc(CCc2cc(NC(=O)c3ccc(N4C[C@@H](C)N[C@@H](C)C4)cc3)n[nH]2)cc(OC)c1`, for which the activity change, negative = inhibition was -81.1% (active).

Turning to `C=C(C)[C@@H]1CC[C@]2(C(=O)O)CC[C@]3(C)[C@H](CC[C@@H]4[C@@]5(C)CC[C@H](OC(=O)CC(C)(C)C(=O)O)C(C)(C)[C@@H]5CC[C@]43C)[C@@H]12`, the activity change, negative = inhibition was -18.2% (inactive).

In the case of `Nc1nc(Nc2ccccc2)nc2c1ncn2C1OC(CO)C(O)C1O` (stereo not drawn), the activity change, negative = inhibition was 3.98% (inactive).

Turning to `CCN1/C(=C/C(C)=O)Sc2ccc(OC)cc21`, the activity change, negative = inhibition was 21% (inactive).

Regarding `CC1(C)SC2C(NC(=O)[C@H](NC(=O)N3CCNC3=O)c3ccccc3)C(=O)N2C1C(=O)O` (stereo partly drawn), the activity change, negative = inhibition was 33.6% (inactive).

Take `O=C(O)c1ccc(-n2nc(-c3ccccc3O)nc2-c2ccccc2O)cc1`: the activity change, negative = inhibition is -30% (inactive).

As for `Nc1nc(Nc2ccc3c(c2)CC[C@@H](N2CCCC2)CC3)nn1-c1cc2c(nn1)-c1ccccc1CCC2`, the activity change, negative = inhibition is -85.1% (active).

Take `CO[C@@H]1[C@H](N(C)C(=O)c2ccccc2)C[C@H]2O[C@]1(C)n1c3ccccc3c3c4c(c5c6ccccc6n2c5c31)C(=O)NC4`: the activity change, negative = inhibition was -86.8% (active).

For the compound `O=C(c1cncc(Br)c1)N1CCC(N2CCCC2)CC1`, the activity change, negative = inhibition is 15.9% (inactive).

Take `CC(C)[N+]1(C)C2CCC1CC(OC(=O)C(CO)c1ccccc1)C2` (stereo not drawn): the activity change, negative = inhibition was 0.0846% (inactive).

Take `CC(=O)[C@]1(O)Cc2c(O)c3c(c(O)c2[C@@H](O[C@H]2C[C@H](N)[C@H](O)[C@H](C)O2)C1)C(=O)c1ccccc1C3=O`: the activity change, negative = inhibition was -72.5% (active) and -66% (inactive) and -71.5% (active).

In the case of `COc1ccc(/C=C/C(=O)c2ccc(O)cc2O)cc1`, the activity change, negative = inhibition is 82.9% (inactive).

For the compound `CNc1ncnc2c1ncn2[C@@H]1O[C@H](CO)[C@@H](O)[C@H]1O`, the activity change, negative = inhibition is 13.6% (inactive).

As for `COC(=O)Nc1nc2ccc(C(=O)C3CC3)cc2[nH]1`, the activity change, negative = inhibition is -35.4% (inactive).

In the case of `O=C(Nc1ccccc1)c1ccccc1O`, the activity change, negative = inhibition was 110% (inactive) and 0.394% (inactive).

On to `CN(C)c1cc(NC(=O)CNC(C)(C)C)c(O)c2c1C[C@H]1C[C@H]3[C@H](N(C)C)C(=O)C(C(N)=O)C(=O)[C@@]3(O)C(=O)C1C2=O` (stereo partly drawn), for which the activity change, negative = inhibition is 5.81% (inactive).

Consider `CC(=O)N[C@@H](CSC/C=C(\C)CC/C=C(\C)CCC=C(C)C)C(=O)O`, for which the activity change, negative = inhibition is 7.49% (inactive).

Take `CCn1cc(-c2ccnc3[nH]c(-c4cccc(CN(C)C)c4)cc23)c(-c2ccc(NC(=O)N(C)C)cc2)n1`: the activity change, negative = inhibition is -82.3% (active).

For the compound `CNC(=O)c1cc(Oc2ccc(NC(=O)Nc3ccc(Cl)c(C(F)(F)F)c3)cc2)ccn1`, the activity change, negative = inhibition was -70.5% (active) and -84.5% (active).

Regarding `N#C/C(=C\c1ccc(O)c(O)c1)C(=O)Nc1ccccc1`, the activity change, negative = inhibition is 10% (inactive) and 2.22% (inactive).

On to `C=C(C)[C@@H]1CC[C@]2(CO)CC[C@]3(C)[C@H](CC[C@@H]4[C@@]5(C)CC[C@H](O)C(C)(C)[C@@H]5CC[C@]43C)[C@@H]12`, for which the activity change, negative = inhibition is 19.1% (inactive).

With `CN(C)C(=O)NC1CCC(CCN2CCN(c3cccc(Cl)c3Cl)CC2)CC1` (stereo not drawn), the activity change, negative = inhibition is 3.31% (inactive).

In the case of `CO[C@@H]1[C@@H](O[C@@H]2O[C@H](C)[C@@H](O[C@H]3C[C@@](C)(O)[C@H](O)[C@H](C)O3)[C@H](N(C)C)[C@H]2O)[C@@H](CC=O)C[C@@H](C)[C@@H](O[C@H]2CC[C@H](N(C)C)[C@@H](C)O2)/C=C/C=C/C[C@H](C)OC(=O)C[C@H]1O`, the activity change, negative = inhibition was 4.59% (inactive).

With `C=C[C@@H]1C[C@]1(NC(=O)[C@@H]1C[C@@H](Oc2ncc(OC)c3ccc(Cl)cc23)CN1C(=O)[C@@H](NC(=O)OC(C)(C)C)C(C)(C)C)C(=O)NS(=O)(=O)C1CC1`, the activity change, negative = inhibition was -73.7% (active).

On to `CS(=O)(=O)c1ccc(-c2cnc(N)c(C(=O)Nc3ccccc3)n2)cc1`, for which the activity change, negative = inhibition is -81.9% (active).

In the case of `O=C(NCc1cccc(O)c1)Nc1nc(-c2ccncc2)cs1`, the activity change, negative = inhibition was -70.8% (active).

`CCCCC1C(=O)N(c2ccccc2)N(c2ccccc2)C1=O`: the activity change, negative = inhibition was 10.6% (inactive) and 30.2% (inactive) and 17.8% (inactive).

For the compound `CCCCNCC1COc2ccccc2O1` (stereo not drawn), the activity change, negative = inhibition is 0.699% (inactive).

On to `CS/C(N)=C(C#N)/C(C#N)=C(\N)SC`, for which the activity change, negative = inhibition was 1.99% (inactive) and 0.209% (inactive).

As for `O=C(/C=C\n1cnc(-c2cc(C(F)(F)F)cc(C(F)(F)F)c2)n1)NNc1cnccn1`, the activity change, negative = inhibition is -78.8% (active).

With `O=S(=O)(O)c1ccc(O)cc1`, the activity change, negative = inhibition is 0.395% (inactive).

Turning to `CC1(C)C(=O)[C@@H]2C[C@@]3(O)C4=CC(=O)O[C@@H](c5ccoc5)[C@]4(C)CCC3[C@@](C)(C2=O)[C@H]1CC(=O)O` (stereo partly drawn), the activity change, negative = inhibition was 0.589% (inactive).

For the compound `C=CC1=C(C(=O)O)N2C(=O)[C@@H](NC(=O)/C(=N/O)c3csc(N)n3)[C@H]2SC1`, the activity change, negative = inhibition is 5.5% (inactive).

Take `O=C(O)c1cc2cc(Cl)ccc2[nH]1`: the activity change, negative = inhibition was 10.5% (inactive).

Turning to `CCOC(=O)[C@H](C)C[C@@H](Cc1ccc(-c2ccccc2)cc1)NC(=O)CCC(=O)O`, the activity change, negative = inhibition is 5.47% (inactive).

Regarding `N#C/C(=C1/SCC(c2ccccc2Cl)S1)n1ccnc1` (stereo not drawn), the activity change, negative = inhibition was 12.5% (inactive).

Regarding `C[C@H]1CNCCCN1S(=O)(=O)c1cccc2cncc(F)c12`, the activity change, negative = inhibition is -2.52% (inactive).

On to `Fc1ccc2nc(CCC#Cc3ccccn3)cn2c1`, for which the activity change, negative = inhibition is 1.01% (inactive).

Turning to `C=C[C@@]1(C)CC(=O)[C@]2(O)[C@@]3(C)[C@@H](O)CCC(C)(C)[C@@H]3[C@H](OC(=O)CCN(C)C)[C@H](OC(C)=O)[C@@]2(C)O1`, the activity change, negative = inhibition is 0.0952% (inactive).

Regarding `CC(C)COC(=O)c1ccc(N)cc1`, the activity change, negative = inhibition was 47.4% (inactive).

For the compound `c1ccc2sc(SN3CCOCC3)nc2c1`, the activity change, negative = inhibition was 17.7% (inactive).

With `Cc1ccc(NC(=O)C(C)C)cc1C1CCN(Cc2ccc(Oc3ccc(F)c(F)c3)cc2)CC1`, the activity change, negative = inhibition is -59.6% (inactive).

Take `CNc1cc(OC)c(C(=O)N[C@@H]2CCN(Cc3ccccc3)[C@@H]2C)cc1Cl` (racemic): the activity change, negative = inhibition was 26% (inactive).

Consider `O=C(N/N=C/c1ccccc1O)c1ccccc1O`, for which the activity change, negative = inhibition is -88% (active) and -86.5% (active).

Turning to `Cc1cc(C)c(Nc2ccnc(Nc3ccc(C#N)cc3)n2)c(C)c1`, the activity change, negative = inhibition was -44.9% (inactive).

As for `COC(=O)C[C@H]1C(C)(C)C2(O)OC34CC2C(=O)[C@]1(C)C3CC[C@]1(C)C4=CC(=O)O[C@H]1c1ccoc1` (stereo partly drawn), the activity change, negative = inhibition was -5.47% (inactive).

Turning to `OCCOCCN1CCN(Cc2cccc(Oc3ccccc3)c2)CC1`, the activity change, negative = inhibition is 8.65% (inactive).

Take `O=C(c1ccc(/C=C/c2n[nH]c3ccccc23)cc1)N1CCNCC1`: the activity change, negative = inhibition is -59.7% (inactive).

For `COc1cc(OC)c2c(OC)c(-c3ccc4c(c3)OCO4)c(=O)oc2c1`, the activity change, negative = inhibition is -77.7% (active).

With `CCCCCCCCCCCCCCCC[N+](C)(C)Cc1ccccc1`, the activity change, negative = inhibition is -3.66% (inactive).

For the compound `CCN(CC)c1ccc(/C=N/NC(=O)c2ccc(O)cc2)cc1`, the activity change, negative = inhibition was 29.5% (inactive) and 44.8% (inactive).

`CC(Cc1ccc(O)c(O)c1)C(C)Cc1ccc(O)c(O)c1` (stereo not drawn): the activity change, negative = inhibition was 5.71% (inactive).

For the compound `C=CC(C)(O)CC[C@@H]1[C@@]2(C)CCCC(C)(C)C2CC[C@@]1(C)O` (stereo partly drawn), the activity change, negative = inhibition was 13.1% (inactive).

With `Cc1c(O)c(=O)n(-c2ccccc2)n1C`, the activity change, negative = inhibition is -80.6% (active) and 1.34% (inactive).

As for `O=C1c2cccc(O)c2C(=O)c2c(O)cccc21`, the activity change, negative = inhibition is 3.71% (inactive) and 0.722% (inactive).

With `CC(C)(C)NCC(O)COc1cccc2c1C[C@H](O)[C@H](O)C2` (stereo partly drawn), the activity change, negative = inhibition was 4.27% (inactive).

Regarding `CO/N=C(/C(=O)NC1C(=O)N2C(C(=O)O)=C(C[N+]3(C)CCCC3)CSC12)c1csc(N)n1` (stereo not drawn), the activity change, negative = inhibition is 6.5% (inactive).

As to `CN(Cc1cnc2nc(N)nc(N)c2n1)c1ccc(C(=O)NC(CCC(=O)O)C(=O)O)cc1` (stereo not drawn), the activity change, negative = inhibition was -57.2% (inactive) and 1.6% (inactive).

As to `CC(C)C(NS(=O)(=O)c1ccc(-c2ccc(Br)cc2)cc1)C(=O)O` (stereo not drawn), the activity change, negative = inhibition is 9.87% (inactive).

Turning to `CC(C)c1ccc2c(c1)CCC1C(C)(C(N)=O)CCCC21C` (stereo not drawn), the activity change, negative = inhibition is 39.8% (inactive).

With `O=c1cc[nH]c2cc(Cl)ccc12`, the activity change, negative = inhibition was 10.2% (inactive).

In the case of `CN1CCN(c2cccc(Nc3nc4c(-c5ccc(S(C)(=O)=O)cc5)cccn4n3)c2)CC1`, the activity change, negative = inhibition is -0.0052% (inactive).

In the case of `CC(C)(N)C(=O)N[C@H](COCc1ccccc1)C(=O)N1CCC2(CC1)CN(S(C)(=O)=O)c1ccccc12`, the activity change, negative = inhibition was 5.12% (inactive).

On to `Cc1cn([C@@H]2C[C@@H](O)[C@H](CO)O2)c(=O)[nH]c1=O`, for which the activity change, negative = inhibition is -2.77% (inactive).

In the case of `COc1cc(O)c(C(=O)c2ccccc2)cc1O`, the activity change, negative = inhibition was 6.03% (inactive).

As to `Clc1ccc(C(Cn2ccnc2)OCc2ccc(Sc3ccccc3)cc2)c(Cl)c1` (stereo not drawn), the activity change, negative = inhibition was -73.4% (active).

Take `COc1cc(OC)c2c(c1)OC(c1ccccc1)CC2=O` (stereo not drawn): the activity change, negative = inhibition is 34.9% (inactive).

Regarding `CO[C@@H]1[C@@H](O[C@@H]2O[C@H](C)[C@@H](O[C@H]3C[C@@](C)(OC(=O)CC(C)C)[C@@H](O)[C@H](C)O3)[C@H](N(C)C)[C@H]2O)[C@@H](CC=O)C[C@@H](C)[C@@H](O)/C=C/C=C/C[C@@H](C)OC(=O)C[C@H]1OC(C)=O`, the activity change, negative = inhibition was -10.6% (inactive).

In the case of `O=C(O)[C@H]1CN(CCCP(=O)(O)O)CCN1`, the activity change, negative = inhibition was 4.53% (inactive).

For the compound `CCC(=O)O[C@@]1(C(=O)CCl)[C@@H](C)C[C@H]2[C@@H]3C[C@H](F)C4=CC(=O)C=C[C@]4(C)[C@]3(F)[C@H](O)C[C@@]21C`, the activity change, negative = inhibition is 6.07% (inactive).

(Values after PubChem BioAssay AID1259421 (Broad Institute, 2018).)
